Assay results from PubChem BioAssay (NCI).
This is part of a sample that, as a whole, favours compounds with a hit. Of some 83,000 tested, about 20% had one in any assay.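 Note: values are percent growth. 100 is the growth of untreated cells, values between 100 and 0 indicate rising inhibition; between -100 and 0 indicates cell death.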 Values without a mark were called inactive. Activity calls are given as the source filed them. Rule for the calls: active = growth percent below 10; inactive = the rest.

Columns and labels:
Assay in all cases: NCI-60 one-dose screen, 48 h (100 = growth as untreated, 0 = no growth, -100 = all killed)
Conditions in all cases: 10 µM
[1] = tested on: SR leukemia
[2] = tested on: RPMI-8226 leukemia
[3] = tested on: OVCAR-8 ovarian
[4] = tested on: OVCAR-5 ovarian
[5] = tested on: OVCAR-4 ovarian
[6] = tested on: SK-OV-3 ovarian
[7] = tested on: IGROV1 ovarian
[8] = tested on: OVCAR-3 ovarian
[9] = tested on: HS 578T breast
[10] = tested on: NCI/ADR-RES ovarian
[11] = tested on: T-47D breast
[12] = tested on: BT-549 breast
[13] = tested on: MDA-MB-435 melanoma
[14] = tested on: SW-620 colon
[15] = tested on: MCF7 breast
[16] = tested on: HCT-116 colon
[17] = tested on: HCC-2998 colon
[18] = tested on: KM12 colon
[19] = tested on: MDA-MB-468 breast

SMILES | growth [1] | growth [2] | growth [3] | growth [4] | growth [5] | growth [6] | growth [7] | growth [8] | growth [9] | growth [10] | growth [11] | growth [12] | growth [13] | growth [14] | growth [15] | growth [16] | growth [17] | growth [18] | growth [19]
COc1ccc(CN2[C@H](C(=O)NCc3ccc(C(=O)NO)cc3)Cc3c([nH]c4ccccc34)[C@H]2C2CC2)cc1 | 25.5% | 47.3% | 39.3% | 34.4% | 51.8% | 62% | 50.5% | 48.7% | 32.6% | 84% | 40.4% | 58.6% | 18.1% | 30.9% | 36.8% | 23% | 33% | 44.7% | 3.8% (active)
CN1C(=O)N(C)C2SC(N/N=C/c3ccccc3F)=NC21 (configuration not stated) | 16.4% | 90.9% | 88.4% | 86.7% | 92.7% | 88% | 56.6% | 6.19% (active) | 85.6% | 30.6% | 64.3% | 45.4% | -16.6% (active) | 47.4% | 32% | 37.5% | 88.5% | 45.2% | 0.576% (active)
CN1C(=O)N(C)C2SC(N/N=C/C=C/c3ccccc3)=NC21 (configuration not stated) | 13.2% | 77.1% | 93.1% | 92.8% | 72.4% | 98.4% | 68.5% | 28.8% | 89.7% | 73.9% | 61.8% | 64.1% | -19.6% (active) | 63.9% | 27.6% | 71.6% | 85.3% | 58% | -4.12% (active)
Cc1cc(=O)oc2cc(OCCCCOc3ccc(/C=C/C(=O)Nc4ccccc4[N+](=O)[O-])cc3)ccc12 | 88% | 108% | 111% | 108% | 109% | 119% | 106% | 128% | 111% | 115% | 100% | 117% | 112% | 114% | 97% | 115% | 120% | 109% | –
Cn1cc(/C=N/Nc2cccc(Cl)n2)c2ccccc21 | 27.6% | 47.6% | 80.3% | 92.5% | 60.3% | 92.6% | 46.1% | 63.3% | 69.4% | 36.1% | 47.2% | 43.4% | 10.7% | 65.9% | 35.9% | 33.3% | 48.5% | 33.1% | –
Cc1ccc(-c2ccc(SCC(=O)Nc3ccc(S(N)(=O)=O)cc3Br)nn2)cc1 | 75.3% | 67.8% | -29.8% (active) | 42% | 19.5% | 101% | 45.1% | -63.8% (active) | 31.9% | 65% | 35.2% | 14.2% | 61.9% | 60% | 32.4% | -7.84% (active) | 39.4% | 38.3% | -21.3% (active)
C/C(=C\CSc1ccccc1C(=O)O)CCCC(C)CCCC(C)CCCC(C)C (configuration not stated) | 18.7% | 35% | 54% | 115% | 57.3% | 96.5% | 76.1% | 74.4% | 56% | 43.1% | 37.3% | 80.6% | 71.8% | 55.1% | 50.4% | 34.4% | 18.3% | 46.4% | 60.3%
O=C(CSc1nnc(-c2ccc3nc(-c4ccccc4)[nH]c3c2)o1)Nc1ccc(Cl)cc1 | 29.1% | 29.6% | 21.2% | 65.1% | 61.9% | 55.9% | 52.6% | 62.9% | 16.7% | 38.5% | 23.8% | 55% | 40.2% | 66.8% | 16.3% | 36.4% | 22.2% | 33% | 55.8%
CCNCCCn1c2c(c3cc(OC)c(OC)cc3c1=O)C(=O)c1cc3c(nc1-2)OCO3 | -7.45% (active) | -34.7% (active) | -64.5% (active) | -88.7% (active) | 57.9% | 35.4% | 18.4% | -90.1% (active) | 97.4% | -30.8% (active) | 31.6% | 36.2% | -83.1% (active) | 38.7% | -88.9% (active) | -70.2% (active) | 20% | 33.7% | -36.2% (active)
CCCCSc1nc(Nc2ccc(/C(C)=N/NC(N)=S)cc2)c(C#N)c(-c2ccc(OC)cc2)n1 | 40.2% | 67.8% | 11.8% | 130% | -43.9% (active) | 94.9% | 68.4% | -27.2% (active) | 20.3% | 25.8% | 67.2% | 42.9% | 59.3% | 97.2% | 49.2% | 38.2% | 94.5% | 79.3% | 87.7%
CN1CCCN(Cc2ccc(C(=O)Nc3cccc(Nc4ccc5c(O)cccc5n4)c3)cc2C(F)(F)F)CC1 | 11.4% | 2.61% (active) | -22% (active) | -82.1% (active) | -43.5% (active) | -58.9% (active) | -78.9% (active) | -35.8% (active) | -41.2% (active) | 37.7% | -27.7% (active) | -75.2% (active) | -96.5% (active) | -92.7% (active) | -96.5% (active) | -67.4% (active) | -85.3% (active) | -11% (active) | -94.5% (active)
CC(=O)OC[C@@]1(C)C2CC[C@]3(C)C(CC=C4C5CC(C)(C)CC[C@]5(C(=O)Nc5ccccc5)CC[C@]43C)[C@@]2(C)C[C@@H](OC(C)=O)[C@@H]1OC(C)=O (some centres not stated) | 17% | 10.7% | 32.7% | 81.4% | 33.4% | 45.2% | 45.1% | 38.9% | 52.3% | 31.2% | 15.3% | 47.7% | 45.7% | 36.3% | 24.4% | 25.4% | 42.3% | 49% | -4.16% (active)
CN(C)CCNC(=O)OCCCCOc1cc(O)c2c(=O)cc(-c3ccccc3)oc2c1 | -28.9% (active) | -9.41% (active) | 3.84% (active) | -4.32% (active) | -16.2% (active) | 99.1% | -9.88% (active) | -77.1% (active) | 40.7% | 27.9% | -65.8% (active) | -59.9% (active) | -51% (active) | -31.7% (active) | -89.8% (active) | -68.9% (active) | -50.8% (active) | -49.8% (active) | -81.1% (active)
Cc1ccc(/C=C/C(=O)c2ccc(S(=O)(=O)NCCNc3nc(Nc4ccc(F)cc4)nc(N(C)C)n3)cc2)cc1 | 1.14% (active) | 4.72% (active) | 3.72% (active) | 39.2% | 21.8% | 94.7% | 52.1% | -55.9% (active) | 68.8% | 14.7% | 24.8% | 64.6% | -23% (active) | -8.7% (active) | -55.8% (active) | -51.7% (active) | -11.9% (active) | -53.8% (active) | -2.81% (active)
Cc1cc(C)nc(/N=C(\N)Nc2ccc(S(=O)(=O)Nc3nc(C)cc(C)n3)cc2)n1 | 99.8% | 98.9% | 107% | 119% | 111% | 106% | 106% | 112% | 103% | 110% | 100% | 117% | 109% | 109% | 95.1% | 110% | 113% | 111% | 106%
CC(=O)Nc1ccc(-c2cn(-c3cccc(C(=O)Nc4ccc(F)c(C(F)(F)F)c4)c3)nn2)cn1 | 34.6% | 66.6% | 2.67% (active) | 89.1% | 13.5% | 90.8% | 43.2% | 24.9% | 7.97% (active) | 86.3% | 88.2% | 103% | 59.7% | -8.11% (active) | 4.2% (active) | 14.7% | 62% | 28.4% | 42.8%
